LmPK inhibitor = LmPK (Leishmania mexicana) enzyme inhibition | Q27686 | purified LmPK, Kinase-Glo ATP luminescence, 1 h | Potency, µM (series often up to 57.5 µM), inactives show at the top dose activity change, negative = inhibition, hits mostly inhibitors | actives 0.37% (n = 290,000); further: potency means the concentration at half of the fitted maximal effect; on the % scale 0 is the no-effect control and ±100 the full control effect
Target sequence (Q27686 whole entry, looked up): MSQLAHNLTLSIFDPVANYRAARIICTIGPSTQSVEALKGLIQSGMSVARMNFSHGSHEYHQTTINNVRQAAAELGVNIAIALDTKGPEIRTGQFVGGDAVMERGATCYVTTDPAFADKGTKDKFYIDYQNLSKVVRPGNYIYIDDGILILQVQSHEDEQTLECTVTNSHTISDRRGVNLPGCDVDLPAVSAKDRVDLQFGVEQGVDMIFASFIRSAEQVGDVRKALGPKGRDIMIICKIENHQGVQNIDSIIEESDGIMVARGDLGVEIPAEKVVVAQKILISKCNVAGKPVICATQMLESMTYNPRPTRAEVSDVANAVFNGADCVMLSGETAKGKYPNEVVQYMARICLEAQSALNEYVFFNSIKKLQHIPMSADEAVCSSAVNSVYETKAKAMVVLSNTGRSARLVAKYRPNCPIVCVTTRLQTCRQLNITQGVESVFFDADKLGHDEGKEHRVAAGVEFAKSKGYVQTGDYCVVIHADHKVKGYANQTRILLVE
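In 50 mM imidazole pH 7.2 with 7 mM MgCl2, LmPK (0.1 nM) turned over PEP (0.5 mM) and ADP (0.1 mM) for 1 h at room temperature. Luciferase read-out of ATP.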
Giardia FBPA inh = blocks Giardia fructose-bisphosphate aldolase activity; A8B2U2; purified Giardia FBPA; Potency, µM (highest dose often 59.6 µM), inactives show top-dose activity, negative = inhibition, hits mostly inhibitors; actives 0.71% (n = 290,000); AID 2451; further: potency means the concentration at half of the fitted maximal effect; on the % scale 0 is the no-effect control and ±100 the full control effect; nearly all actives have a fitted effect of over 55% in size
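Giardia FBPA (40 nM reagent) was preincubated 10 min at RT with compound (up to 57.5 uM final), then substrate plus GAPDH/TPI/NAD/arsenate coupling system with diaphorase/resazurin was added; resorufin fluorescence (525/598 nm) was read after 20 min.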
Cycloheximide cs = counter-screen for Shiga toxin inhibitors: cycloheximide protein synthesis inhibition. cell reporter, cycloheximide protein synthesis inhibition counterscreen. max response, %. actives 12% (n = 300,000); in the data active means max response mostly above about 13%, no sharp cut-off; inactive means mostly below about 14%; further: read at 38.3 µM for the half of the compounds with a filed dose; 0% is about no effect
TbPYK inhibitor = T. brucei pyruvate kinase inhibition; Q57TT1; TbPYK enzyme, Kinase-Glo Plus ATP luminescence, 45 min; Potency, µM (highest dose often 76.8 µM), for the others: top-dose activity, negative = inhibition, actives largely listed as inhibitors; actives 0.12% (n = 410,000); AID 624173; further: potency means the concentration at half of the fitted maximal effect; on the % scale 0 is the no-effect control and ±100 the full control effect; nearly all actives have a fitted effect of over 50% in size
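Screened from lowest to highest concentration, compounds were pinned into TbPYK/substrate mixtures, and ADP (130 uM final) was added. Plates sat at room temperature for 45 min prior to Kinase-Glo Plus detection by luminescence.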
Shiga toxin inh = inhibitors of Shiga toxin in Vero cells. actives 9.2% (n = 290,000). AID 2315. Vero cells, Shiga toxin protein synthesis inhibition reporter. inhibition, % at 38.7 µM; in the data active means inhibition mostly above about 28%, no sharp cut-off; inactive means mostly below about 43%; further: 0% is about no effect
RE007 growth inh = less growth of the S. pombe RE007 Vpr strain. S. pombe RE007 Vpr strain, BacTiter-Glo ATP luminescence, 24 h. Potency, µM (series often up to 92.2 µM), for the others: top-dose activity change, negative = less growth, most hits filed as inhibitors. actives 0.21% (n = 360,000). AID 651644; active means well fitted falling curve with a large enough effect; inconclusive means small, poorly fitted or top-dose-only effect; inactive means no such curve, though single readings can be large or run the other way; further: potency means the concentration at half of the fitted maximal effect; on the % scale 0 is the no-effect control and ±100 the full control effect; nearly all actives have a fitted effect of over 50% in size
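Fission yeast RE007 carrying one integrated HIV-1 vpr copy, seeded at OD 0.01 in PMG+AL medium with 23 nL pinned compound. Grown 24 h at 30 degrees; viability read by BacTiter-Glo luminescence after 5 min.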
Numbers without * were called inactive; u = inconclusive; x = not tested or not shown; + = active, no number; [ ] = another dose, or the depositor's remark. The full list was thinned out, with hits kept by preference. Unless noted, the call rests on the fitted dose curve; in most records, active means well fitted curve in the direction sought with a large enough effect; inconclusive means small, poorly fitted or top-dose-only effect, or another doubt; inactive means no such curve, though single readings can be large; an effect the other way counts as inactive or inconclusive.

SMILES | LmPK inhibitor | Giardia FBPA inh | Cycloheximide cs | TbPYK inhibitor | Shiga toxin inh | RE007 growth inh
CCC(=O)Nc1ccccc1-c1nc2ccccc2n(CC(=O)c2ccc(C)cc2)c1=O | x | x | x | -6% | x | x
COc1cc(CNC(=O)c2cc(-c3ccc(F)cc3OC)n[nH]2)cc(OC)c1 | x | x | x | -5% | x | -7%
CO[C@H]1COC(=O)C/C=C\[C@@H](C)COC(=O)[C@@H](OCc2ccccc2)/C=C\[C@@H]1C | x | 3%[12.9 µM] | x | x | x | x
O=C(NCCC(=O)N1CCCCC1)c1ccc(Br)cc1 | 2% | x | 56* | -5% | 88* | 10%
COC(=O)NC1C=CCCC1C(C)=O (configuration not stated) | x | -3% | x | x | x | x
CCOCN(C(=O)Cn1cnc2cc(C)c(C)cc21)c1c(C)cccc1CC | x | x | x | -3% | x | x
Cc1cc(C)nc(Nc2n[nH]c(-c3ccccc3C)n2)n1 | -2% | -7% | 42* | 4% | 100* | -25%
CC(=O)Oc1cccc(Nc2ncnc3ccccc23)c1 | 3% | -11% | 19* | 3% | x | -12%
N/C(=N\OC(=O)Oc1ccccc1)c1cccc([N+](=O)[O-])c1 | 1% | -1% | 7 | 4% | -7 | 12%
CCOC(=O)CSc1nc2cc3c(cc2cc1C)OCO3 | 0% | 3% | -2 | 4% | 4 | -11%
O=C(Cc1ccsc1)Nc1ccc(S(=O)(=O)C(F)F)cc1 | 0% | -1% | 23* | 2% | 49* | 14%
Cc1ccc(C)c2nc3sc(C(=O)O)cc3cc12 | u | -13% | -2 | u | -6 | -12%
Nc1ccc2nc(-c3cc(Cl)c(N)c(Cl)c3)[nH]c2c1 | 16µM* | -12% | 36* | -4% | 64* | 1%
O=C1CC2(CCN1)CCN(Cc1ccccc1)CC2 | x | x | x | 0% | x | 2%
Cc1ccc(-n2nc3ccc(NC(=S)NC(=O)/C=C/c4ccco4)cc3n2)cc1 | 1% | 4% | 12 | 0% | 37* | -1%
C/C(=N/NC(=O)c1ccc(Br)o1)c1ccncc1 | 1% | -1% | 74* | -2% | 60* | 11%
COc1ncnc2c1cnn2-c1ccccc1 | -6% | -10% | 37* | 1% | 81* | u
COc1cccc(C(=O)Nc2ccc(C)cc2)c1 | u | -18% | 30* | 4% | 88* | -20%
Cc1cc2c(s1)c1cnn(Cc3ccccc3F)c(=O)c1n2C(C)C | x | x | 16 | x | -6 | x
Cc1ccc2[nH]c(O)c(N=Nc3nc4ccccc4s3)c2c1 | 5% | -3% | -2 | -5% | -5 | 22%
c1ccc(-c2csc(Nc3ncccn3)n2)cc1 | -14% | 1% | 42 | 2% | 54* | 0%
CC(NC(=O)c1ccc(N(C)C)cc1)C1CC2CCC1C2 (configuration not stated) | 9% | -3% | 14* | 2% | 106 | -9%
O=C(Nc1ccccc1)c1nnsc1S(=O)c1ccc(Cl)cc1 (configuration not stated) | 0% | -19% | 9 | u | -26 | 2.8µM*
O=C(Nc1ccccc1)N1CC=C(c2ccccc2)CC1 | -7% | -25% | 36* | x | 80* | x
COc1cc(NC(=O)C2CC(c3cccc(OC)c3OC)=NO2)cc(OC)c1OC (configuration not stated) | 3% | -6% | -1 | -17% | -6 | -3%
SMILES | LmPK inhibitor | Giardia FBPA inh | Cycloheximide cs | TbPYK inhibitor | Shiga toxin inh | RE007 growth inh
O=C(Nc1cc2nn(-c3ccccc3)nc2cc1Cl)c1ccco1 | -1% | 6% | 21* | -5% | 47* | -9%
COc1ccccc1NC(=O)Cn1c2ccccc2c2nc3n(c(=O)c21)CCS3 | 3% | 4% | 9 | -20% | -35 | -10%
O=C(COc1ccc2ccccc2c1Br)N1CCCC1 | -8% | x | 42* | 1% | 35 | -24%
COCc1ccc(C(=O)N2CCCC(N(C)CCc3ccc(OC)c(OC)c3)C2)s1 (configuration not stated) | -14% | x | -1 | 3% | -41 | 4%
COc1ccc2c(Cl)c(C(=O)N/N=C/c3ccncc3)sc2c1 | 4% | 0% | 17 | 1% | 24 | 1%
O=C(Nc1ccccc1)O/N=C/c1ccncc1 | -13% | 1% | 17* | 2% | 38 | -9%
CSc1nc2ccc(NC(=O)C3=NN(c4ccccc4)C(=O)CC3)cc2s1 | -4% | -27% | 6 | 2% | 17 | 12%
CC(=O)Nc1nonc1-c1nnc(SCC(=O)Nc2cccc(F)c2)n1-c1ccccc1 | x | x | x | -1% | x | x
O=C(c1cc2cc(F)ccc2[nH]1)N1CCc2ccccc21 | 3% | -12% | 34* | -12% | 74* | -15%
CCOC(=O)c1ccc(NC(=O)c2cc3c(s2)CCC3)cc1 | 6% | 2% | 39* | -4% | 54* | -9%
FC(F)Oc1ccc(NC(=S)N2CCc3ccccc32)cc1 | -6% | -4% | 36* | 1% | 78* | -17%
COC(=O)[C@@]12C[C@@H](CC(=O)N3CCC(c4ccccc4)CC3)C(=O)N(CCc3ccc(OC)c(OC)c3)C1=CCC(C)(C)C2 | x | x | x | x | x | 0%
COc1ccc(CCNC(=O)[C@H](C)N2C(=O)N3CCc4c([nH]c5ccccc45)[C@@]3(C)C2=O)cc1 | 1% | -12% | -2 | -1% | -3 | -6%
Cc1nc(-c2ccc(NC(=O)Cc3ccccc3)cc2)cs1 | 2% | 13% | 43* | 5% | 87* | 10%
O=C(/C=C/c1ccccc1Br)c1ccc2c(c1)OCO2 | -2% | 10% | 36* | -13% | 112* | -24%
CCOC(=O)CSC1=Nc2ccccc2C2=NC(CCC(=O)NCc3ccccc3)C(=O)N12 (configuration not stated) | x | x | x | 0% | x | x
CC1CCC(NC(=O)CCCn2sc3ccccc3c2=O)CC1 (configuration not stated) | 2% | 4% | 22* | -18% | 11 | 7%
COc1cccc(Nc2nc(-c3sc(NC(=O)c4ccccc4)nc3C)cs2)c1 | -2% | -3% | 13 | -22% | 71* | -20%
COc1cc([C@H]2c3c(cc(OC)c(O)c3OC)C[C@@H](CO)[C@@H]2CO[C@@H]2O[C@H](CO)[C@@H](O)[C@H](O)[C@H]2O)cc(OC)c1O | x | x | x | -8% | x | -8%
Cc1nc2c(-c3ccc(F)cc3)c(C)nn2c(C)c1CCC(=O)Nc1ccccc1F | 4% | 0% | -4 | 3% | -7 | 8%
O=S(=O)(c1ccccc1)N1N=C(c2cccs2)CC1c1cccc(O)c1 (configuration not stated) | -2% | x | -2 | 3% | -8 | -3%
Cc1cccc(-n2c3c(cc(-c4nc(-c5ccc(Cl)cc5)cs4)c2=O)C(=O)CC(C)(C)C3)c1 | x | x | x | -7% | x | x
CC(C)(CO)NC(=O)c1ccc2c(c1)C(=O)c1ccccc1-2 | 1% | 0% | 51* | 6% | 86* | 11%
COc1cc(C2N=C(c3ccccc3)NO2)cc(Br)c1O (configuration not stated) | 1% | -7% | 10* | -5% | 19 | -2%
COC(=O)c1sccc1NC(=O)Nc1ccc(F)cc1 | u | x | 30* | u | 20 | u

Compound activity: PubChem BioAssay, National Center for Advancing Translational Sciences (NCATS)
